IL1B secr inh: qHTS for Inhibitors of Inflammasome Signaling: IL-1-beta AlphaLISA Primary Screen; THP-1 LPS/ATP IL-1B secretion, AlphaLISA, 16 h; hits give low values; activity change, % at 57.5 µM; 4.7% of 360,000 active; in the data active = activity change below about -50%; inconclusive = mostly about -30% to -49%
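THP-1 cells pretreated 1 hr with compounds (up to 57.5 uM final), then stimulated with LPS (250 ng/mL final) plus ATP (1.25 mM final); secreted IL-1B measured by AlphaLISA after 16 hr, decreased signal indicating inhibition.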
ELG1 repair inh: qHTS screen for small molecules that inhibit ELG1-dependent DNA repair in human embryonic kidney (HEK293T) cells expressing luciferase-tagged ELG1. 2.3% of 330,000 active. Potency, µM (doses to about 46.1 µM), actives largely listed as inhibitors. AID 504467, 2011. HEK293T ELG1-luciferase reporter, luminescence, 16 h; DNA damage induced by 5-fluorouridine; also: nearly all actives have a fitted effect of over 55% in size
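Cells (2,000 per well) received 5-fluorouridine plus test compound or DMSO and were incubated 16 hr at 37 °C, 5% CO2. Luciferase activity was read by luminescence 30 min after ONE-Glo addition; signal suppression marked inhibition of damage-induced ELG1 function.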
TDP1 block: qHTS Assay for Inhibitors of Tyrosyl-DNA Phosphodiesterase (TDP1). Potency, µM (top dose mostly 130 µM), actives largely listed as inhibitors. Tyrosyl-DNA phosphodiesterase 1 (Homo sapiens), Q9NUW8. 0.28% of 350,000 active. recombinant TDP1, AlphaScreen DNA substrate cleavage; also: nearly all actives have a fitted effect of over 40% in size
Target sequence (Q9NUW8 whole entry, looked up): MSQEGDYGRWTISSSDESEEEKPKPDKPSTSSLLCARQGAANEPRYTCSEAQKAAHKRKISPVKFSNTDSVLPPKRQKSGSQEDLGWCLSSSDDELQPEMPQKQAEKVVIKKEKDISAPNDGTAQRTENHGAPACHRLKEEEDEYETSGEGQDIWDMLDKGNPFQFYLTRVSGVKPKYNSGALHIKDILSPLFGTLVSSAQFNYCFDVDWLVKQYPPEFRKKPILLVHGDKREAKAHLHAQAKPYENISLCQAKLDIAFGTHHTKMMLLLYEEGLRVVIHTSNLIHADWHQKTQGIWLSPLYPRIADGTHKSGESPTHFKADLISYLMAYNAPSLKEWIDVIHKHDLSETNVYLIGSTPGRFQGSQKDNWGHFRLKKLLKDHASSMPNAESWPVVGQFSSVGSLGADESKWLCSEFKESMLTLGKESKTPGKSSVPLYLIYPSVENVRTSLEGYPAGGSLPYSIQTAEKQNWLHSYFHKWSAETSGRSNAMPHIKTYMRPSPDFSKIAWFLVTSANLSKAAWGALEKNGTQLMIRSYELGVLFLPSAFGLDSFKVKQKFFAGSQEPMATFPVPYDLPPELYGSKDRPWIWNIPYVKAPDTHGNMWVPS
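Tdp1 1 nM final; 15 min RT w/ cpd; substrate 15 nM, 5 min; beads 10 ug/ml, 10 min; AlphaScreen read. Neg ctrl: no enzyme.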
TDP1 cell CPT: qHTS for Inhibitors of human tyrosyl-DNA phosphodiesterase 1 (TDP1): qHTS in cells in presence of CPT; AID 686979, 2013; Potency, µM (doses to about 46.2 µM), most hits filed as inhibitors; 12% of 420,000 active; chicken DT40 Tdp1-/-;hTDP1 cells + 20 nM CPT, ATP luminescence, 48 h; also: nearly all actives have a fitted effect of over 55% in size
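Chicken DT40 Tdp1-/- cells complemented with human TDP1, 400 cells/well, exposed to compounds plus 20 nM camptothecin for at least 48 h at 37 C; viability read as ATP content by CellTiter-Glo luminescence.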
TDP1 cell noCPT: qHTS for Inhibitors of human tyrosyl-DNA phosphodiesterase 1 (TDP1): qHTS in cells in absence of CPT. Potency, µM (top dose mostly 46.2 µM), actives largely listed as inhibitors. 15% of 420,000 active. DT40 Tdp1-/- hTDP1 cells, no CPT, ATP luminescence, 48 h; also: nearly all actives have a fitted effect of over 55% in size
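Chicken DT40 Tdp1-/- cells stably complemented with human TDP1 were seeded at 400 cells/well with DMSO in place of 20 nM camptothecin. After compound pinning, cells grew at least 48 hr at 37 °C; viability read by CellTiter-Glo luminescence.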
Giardia kill: Small Molecules that selectively kill Giardia lamblia: qHTS; Giardia lamblia trophozoite viability; activity change, % at 7.66 µM, hits read low; 0.15% of 340,000 active; AID 540267, 2011; in the data active = activity change below about -80%; inconclusive = between about -30% and that limit;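 also: parasites exposed to compound for two days anaerobically before the ATP read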
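Luminescence from cellular ATP indicates surviving trophozoites (100 cells/well) following 48 hrs anaerobic compound treatment at 37 deg C; signal develops 15-30 min at room temperature.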
Of the large screens only hits and unclear results are named; the others gave an inactive call. Sampled rows, rich in hits. Any-hit rate of the full collection: about 19%. Unless noted, calls follow the shape of the dose curve; as a rule, active = well fitted curve in the direction sought with a large enough effect; inconclusive = small, poorly fitted or top-dose-only effect, or another doubt; inactive = no such curve, though single readings can be large; an effect the other way counts as inactive or inconclusive.

COC(=O)C1=C(N)OC2=C(C(=O)CC(C)(C)C2)C1c1cc2c(cc1Cl)OCO2 (stereo not given)	none (no result: TDP1 block)
COc1ccc(NS(=O)(=O)c2cccc3cccnc23)cc1Cl	TDP1 cell CPT inconclusive, TDP1 cell noCPT 20.6µM (no result: TDP1 block)
Cc1nn(CCCC(=O)Nc2nccs2)c(C)c1[N+](=O)[O-]	none
CC[C@]12c3[nH]c4ccc(OC)cc4c3CCN1C(=O)C(CC(=O)NCCCOC)C[C@@H]2C(=O)N1CCN(C(=O)C2CC2)CC1 (stereo not given in full)	TDP1 cell CPT inconclusive
CC(C)Cc1ccc(C(C)/C=C2/CCC(CN3CCCCC3)C2=O)cc1 (stereo not given)	IL1B secr inh -106.2, TDP1 cell CPT 2.91µM, TDP1 cell noCPT 2.91µM (no result: ELG1 repair inh, TDP1 block)
COc1c(/C=N/Nc2ccc([N+](=O)[O-])cc2[N+](=O)[O-])c(C)nn1-c1ccccc1	TDP1 cell CPT inconclusive, TDP1 cell noCPT inconclusive
Cc1cc(C)cc(NC(=O)CSc2nc(=O)[nH]c3c2CCC3)c1	TDP1 cell CPT inconclusive, TDP1 cell noCPT inconclusive (no result: IL1B secr inh, ELG1 repair inh, Giardia kill)
O=C(COC(=O)c1cc(-c2cccc(Br)c2)nc2ccccc12)NCC1CCCO1 (stereo not given)	TDP1 cell CPT 0.016µM
O=C(COc1ccc2oc(-c3ccccc3)cc(=O)c2c1)NCc1ccco1	ELG1 repair inh inconclusive, TDP1 block 50µM, TDP1 cell CPT inconclusive, TDP1 cell noCPT 29µM
CCOc1ccc(CNC(=O)c2ccc3c(c2)c(C)c(C)n3Cc2ccccc2)cc1OC	TDP1 cell CPT 12µM, TDP1 cell noCPT 15µM (no result: IL1B secr inh, ELG1 repair inh, Giardia kill)
O=C(CSc1ccc2nnc(-c3ccccn3)n2n1)Nc1cccc(F)c1	none
CCOc1ccc(C(=O)N/N=C(\c2ccccc2)c2ccccn2)cc1	IL1B secr inh -100, ELG1 repair inh inconclusive, TDP1 cell CPT 2.1µM, TDP1 cell noCPT 2.9µM
CCC(=O)N1CCc2cc(S(=O)(=O)CCC(=O)NCCc3ccccc3)ccc21	none
CC(C)(C)C1CCc2nc(NC(=O)COc3ccccc3[N+](=O)[O-])sc2C1 (stereo not given)	TDP1 cell CPT 16.4µM, TDP1 cell noCPT inconclusive (no result: IL1B secr inh, ELG1 repair inh, Giardia kill)
CC1(C(=O)NC2CCCCC2)Cc2ccccc2C(=O)N1Cc1ccc(Cl)cc1 (stereo not given)	TDP1 cell CPT inconclusive, TDP1 cell noCPT inconclusive (no result: IL1B secr inh, ELG1 repair inh, Giardia kill)
O=[N+]([O-])c1cc(S(=O)(=O)N2CCCCCC2)ccc1F	IL1B secr inh inconclusive, ELG1 repair inh inconclusive, TDP1 cell CPT 7.3µM, TDP1 cell noCPT 10µM
O=C(NCCS(=O)(=O)N1CCN(c2cccc(Cl)c2)CC1)c1cc(=O)c2ccccc2o1	TDP1 cell CPT inconclusive, TDP1 cell noCPT 2.06µM
COc1ccc(CCN(Cc2ccc(C(C)C)cc2)S(=O)(=O)c2ccc(S(=O)(=O)N(C)C)cc2)cc1OC	TDP1 cell CPT inconclusive, TDP1 cell noCPT inconclusive
Cc1ccc(NC(=O)CSC2=Nc3ccccc3C3CC=NN23)c(C)c1 (stereo not given)	ELG1 repair inh inconclusive, TDP1 cell CPT 20.6µM, TDP1 cell noCPT 20.6µM
CCN(C(=O)COC(=O)c1c(NC(C)=O)sc(C)c1C)c1c(N)n(Cc2ccccc2)c(=O)[nH]c1=O	TDP1 cell noCPT inconclusive (no result: ELG1 repair inh, TDP1 block)
NC(=O)CC(NC(=O)c1cccc(Br)c1)c1ccc(N2CCN(c3ccccn3)CC2)c([N+](=O)[O-])c1 (stereo not given)	TDP1 cell CPT 15µM, TDP1 cell noCPT 13µM (no result: TDP1 block)
Cc1ccc(S(=O)(=O)N2CCOCC2)cc1C(=O)Nc1cc(Cl)ccc1N1CCOCC1	TDP1 cell CPT 23.1µM, TDP1 cell noCPT inconclusive
CC(=O)c1ccc(N2CCN(C(=O)Nc3ccc(C(C)C)cc3)CC2)cc1	ELG1 repair inh inconclusive, TDP1 cell CPT inconclusive, TDP1 cell noCPT 16µM
COc1cc(NC(=O)CN(C)S(=O)(=O)c2ccc3c(c2)CC(C)N3C(C)=O)cc(OC)c1OC (stereo not given)	ELG1 repair inh inconclusive, TDP1 cell CPT inconclusive, TDP1 cell noCPT inconclusive
COc1ccc(-c2nc(S(=O)(=O)c3ccc(C)cc3)c(NCc3ccccc3)o2)cc1	TDP1 cell CPT inconclusive, TDP1 cell noCPT 16µM (no result: IL1B secr inh, ELG1 repair inh, TDP1 block, Giardia kill)
Cc1ccc(S(=O)(=O)NCc2ccc3c(c2)OCO3)cc1C	TDP1 cell noCPT inconclusive (no result: TDP1 block)
CCOc1ccc(S(=O)(=O)Nc2cccc(C(=O)N(C)CC(=O)Nc3cccc(OC)c3)c2)cc1	none
Cc1n[nH]c(C)c1CCCCOc1ccccc1[N+](=O)[O-]	TDP1 cell CPT 21µM, TDP1 cell noCPT inconclusive (no result: TDP1 block)
COc1ccccc1N1CCN(C(=O)c2cc(C)oc2C)CC1	TDP1 cell noCPT inconclusive
O=C(Cn1nc2c(cc1=O)CCCC2)Nc1ccccc1C(F)(F)F	none (no result: IL1B secr inh, ELG1 repair inh, Giardia kill)
Cc1ccc(OCCCc2c(C)n[nH]c2C)cc1	ELG1 repair inh inconclusive, TDP1 cell CPT inconclusive, TDP1 cell noCPT 16µM
O=C(Cn1c(=O)nc(-c2ccccc2)c2ccccc21)NCCCc1ccccc1	TDP1 cell noCPT inconclusive (no result: IL1B secr inh, ELG1 repair inh, Giardia kill)
Cn1c(SCc2cccc(C#N)c2)nc2ccccc2c1=O	IL1B secr inh -50.4, ELG1 repair inh inconclusive, TDP1 cell CPT inconclusive, TDP1 cell noCPT inconclusive (no result: TDP1 block)
CCOC(=O)c1c(NC(=O)C2CCN(S(=O)(=O)c3cccs3)CC2)sc(C)c1C	TDP1 cell CPT inconclusive, TDP1 cell noCPT inconclusive
COc1ccccc1C(=O)NC(=O)COC(=O)CNC(=O)c1ccccc1	none
Cc1noc(C)c1S(=O)(=O)N(CC(=O)Nc1ccc(C(F)(F)F)cc1)c1ccc(C(C)C)cc1	TDP1 cell CPT 16.4µM, TDP1 cell noCPT 23.1µM (no result: IL1B secr inh, ELG1 repair inh, Giardia kill)
Cc1ccc(S(=O)(=O)N[C@H]2COC(=O)C/C=C\[C@@H](C)COC(=O)C/C=C\[C@@H]2C)cc1	none (no result: IL1B secr inh, ELG1 repair inh, TDP1 cell CPT, TDP1 cell noCPT, Giardia kill)
Cc1cccc(-n2c(O)c(C=Nc3cccc(O)c3)c3ccccc3c2=O)n1	ELG1 repair inh inconclusive, TDP1 cell CPT 21µM, TDP1 cell noCPT inconclusive (no result: TDP1 block)
COc1ccccc1NS(=O)(=O)c1ccc(N/N=C/c2ccccc2OCC(=O)O)c([N+](=O)[O-])c1	none
O=C(CNc1cc([N+](=O)[O-])ccc1NCCO)Nc1cccc(S(=O)(=O)N2CCCCC2)c1	ELG1 repair inh inconclusive, TDP1 cell CPT inconclusive, TDP1 cell noCPT inconclusive
COc1ccc(C(CCN2CCCC(C)C2)c2c(OC)cc(OC)c3c(-c4ccccc4)cc(=O)oc23)cc1 (stereo not given)	TDP1 cell CPT 3.3µM, TDP1 cell noCPT 2.9µM
CN(C)c1ccc(C=NC(CO)C(O)c2ccc([N+](=O)[O-])cc2)cc1 (stereo not given)	none
Cc1oc2c(cc(NS(=O)(=O)c3ccc(C(C)C)cc3)c3ccccc32)c1C(=O)O	none
